Reference: PubChem BioAssay (NCI)
This is part of a sample that, as a whole, favours compounds with a hit. Of some 83,000 tested, about 20% had one in any assay.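 Method: cells in 96-well plates; compound added at one concentration; 48 h incubation; percent growth measured; values under 10 scored active.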 A number with no mark means an inactive call. The source made the active and inactive calls.

What follows are compounds tested on NCI-H460 lung (assay: NCI-60 one-dose screen, 48 h (100 = growth as untreated, 0 = no growth, -100 = all killed)). Settings: 10 µM unless noted.
`CCC(CC)N1C(=O)/C(=c2\sc3n(c2=O)NC2C(N=3)N(CC)C(=O)N2CC)c2ccccc21` (stereo not drawn) showed a growth of 27.5%.
Compound `CN1CCN(c2ccc(/C=N/Nc3nc4ccccc4c(=O)n3-c3ccccc3)cc2)CC1` has a growth of 109%.
In the case of `CC1=NC2=NC(=O)/C(=C3/N=C(C)C=C(c4ccccc4)N3N)NN2C(c2ccccc2)=C1`, the growth is reported as 111%.
`Nc1ncc(-c2ccc3ncnc(N4CCc5cc(F)c(F)cc54)c3c2)cn1` showed a growth of 18.9%.
In the case of `COc1ccc(Oc2ccc(/C=N/NC(=O)CSc3nc4ccccc4c(=O)n3-c3ccc(Cl)cc3)cc2)cc1`, the growth is reported as 11.2%.
`COc1ccc2c(c1)Oc1nc(N)c(C#N)c(N)c1C2Sc1ccc(C)cc1` (stereo not drawn) was tested, and the growth was -37.6% (active).
`CC(=O)C1=C(C)NC(NN)=NC1c1cccc(Cl)c1` (stereo not drawn) gave a growth of 112%.
`O=C(NNc1nc2cc(F)ccc2n2c(CO)ccc12)c1cnccn1` was tested, and the growth was 2.22% (active).
In the case of `NC(N)=Nc1ccc(Oc2cccc(NC(N)=Nc3ccc(Br)cc3)c2)cn1`, the growth is reported as 46.7%.
`CCOC(=O)C1=NNC(c2ccc(Cl)cc2)C1C(=O)N1C(=S)NC(=O)C1CC(C)C` (stereo not drawn) gave a growth of 105%.
Compound `CC/C(=C/c1c(O)cccc1OC)c1ccc2c(OC)cccc2[o+]1` has a growth of 103%.
In the case of `Cn1ccnc1C(=O)/C=C/c1ccc(CNC(=O)c2ccc(Cl)cc2)cc1`, the growth is reported as -18.9% (active).
Work on `COc1c(N2CC3CCCNC3C2)c(F)cc2c(=O)c(C(=O)N/N=C/c3ccc(F)cc3)cn(C3CC3)c12` (stereo not drawn) yielded a growth of 97.6%.
`CN(C)CCNC(=O)c1ccc(-c2nc3ccc4[nH]ncc4c3c3c2CCC3)cc1` was tested, and the growth was 1.65% (active).
`C=C(C=O)[C@@H]1CC[C@]2(COC(C)=O)CC[C@]3(C)C(CC[C@@H]4[C@@]5(C)CC[C@H](OC(C)=O)C(C)(C)[C@@H]5CC[C@]43C)[C@@H]12` (stereo partly drawn) was tested, and the growth was -23.2% (active).
In the case of `COc1c(N2CC3CCCNC3C2)c(F)cc2c(=O)c(C(=O)N/N=C/c3c[nH]c4ccccc34)cn(C3CC3)c12` (stereo not drawn), the growth is reported as 107%.
`COc1cc(C2N=C(NNc3ccccc3)NC(C)=C2C(C)=O)ccc1O` (stereo not drawn) was tested, and the growth was 106%.
`CCCCCc1ccc(S(=O)(=O)Nc2cccc(-c3csc(NC(=O)CNCCN(C)C)n3)c2)cc1` was tested, and the growth was 51.9%.
Work on `CCCCCc1ccc(S(=O)(=O)Nc2cccc(-c3csc(NC(=O)CCCCCN4CCN(CCO)CC4)n3)c2)cc1` yielded a growth of 23.9%.
For `CS(=O)(=O)Nc1cc(-c2ccc3ncc(C#N)c(NCc4ccccc4O)c3c2)cnc1Cl`, the growth was 7.88% (active).
`CC(=O)N1C(=S)NC(=O)C1CC(C)C` (stereo not drawn) gave a growth of 106%.
`COc1cc(/C=C2\C(=O)Nc3ccccc32)ccc1OCc1ccc(Cl)cc1` showed a growth of 41.1%.
For `COc1cc2oc(-c3cccc(NC(=O)c4cc(N)ccc4Cl)c3)cc(=O)c2c(OC)c1OC`, the growth was 104%.
For `COc1ccc(Cn2cc3c(c2-c2cc(OC)c(OC)c(OC)c2)CCc2c(CN4CCCC4)noc2-3)cc1`, the growth was 9.59% (active).
`CCCCCc1ccc(S(=O)(=O)Nc2cccc(-c3csc(NCCN4CCN(C)CC4)n3)c2)cc1` was tested, and the growth was -9.25% (active).
`CCC1=Cc2cc(OC)ccc2OC12C=Cc1cc(OC)ccc1O2` (stereo not drawn) was tested, and the growth was 4.15% (active).
For `CCCCCc1ccc(S(=O)(=O)Nc2cccc(-c3csc(NC(=O)CCCCCN4CCN(C)CC4)n3)c2)cc1`, the growth was -29.6% (active).
For `N#Cc1cnc2ccc(-c3cnc4[nH]ncc4c3)cc2c1N1CCc2cc(F)c(Cl)cc21`, the growth was 3.18% (active).
Work on `CC(C)C[C@@H]1N[C@@]2(C(=O)Nc3ccccc32)[C@@H](c2ccc(F)cc2)[C@@H]1C(=O)c1ccc(O)cc1` yielded a growth of 101%.
For `O=C(NNc1nc2cc(F)cc(F)c2n2cccc12)c1cnccn1`, the growth was 1.69% (active).
`O=C(NNc1nc2cc(F)c(F)cc2n2cccc12)c1cnccn1` was tested, and the growth was 7.99% (active).
In the case of `O=C(CNc1nc(-c2cccc([N+](=O)[O-])c2)cs1)Nc1cccc([N+](=O)[O-])c1`, the growth is reported as -15.7% (active).
Work on `CC(Nc1c(C#N)cnc2ccc(-c3cnc(N)nc3)cc12)c1ccccc1` (stereo not drawn) yielded a growth of 13.1%.
Compound `C=CCn1c(SCC(=O)Nc2ccc(C(=O)/C=C/c3ccc(Cl)cc3)cc2)nnc1-c1c[nH]c2ccccc12` has a growth of 95.1%.
Compound `CCCCCc1ccc(S(=O)(=O)Nc2cccc(-c3csc(NC(=O)CN4CCN(C)CC4)n3)c2)cc1` has a growth of 21.5%.
`O=C(NCc1ncc[nH]1)c1ccc(-c2nc3ccc4[nH]ncc4c3c3c2CCCC3)cc1` was tested, and the growth was 8.85% (active).
`Cc1c(Cl)cccc1S(=O)(=O)Nc1ccc2c(c1)C(=O)N(C1CCC(=O)NC1=O)C2=O` (stereo not drawn) was tested, and the growth was 111%.
`COC(=O)C1(C)CCC[C@]2(C)[C@H]3C[C@H]4C(C(C)C)=C[C@]3(CC[C@@H]12)[C@H]1[C@@H]4[C@@H](OC(=O)c2ccco2)CC[C@@H]1OC(=O)c1ccco1` (stereo partly drawn) gave a growth of 117%.
